# Experimental data taken from publication PMC7819943, “Rice protein-binding microarrays: a tool to detect cis-acting elements near promoter regions in rice”.
# Whole data set: some 68,000 sequences, median “fluorescence intensity (a.u.)” near 9,100, cut for the highest 2% near 16,000. The entries come from a sample that favours the highest values as a whole.
# Molecular target: OsWRKY34 (Oryza sativa, UniProt Q0JBA9 1-250)
# Experiment: protein-binding microarray (RPBM); PBS, 2% BSA, 51.3 ng/ul salmon testes DNA, 50 uM zinc acetate, 200 nM TF, 25 C, 1 h; high values mean tight binding
# Conditions: protein: recombinant; tags: N-terminal polyhistidine and DsRed monomer fusion (pET32a); label: CyDye5-dUTP incorporated in the synthesized complementary strand; 3' TTTTT single-stranded linker to array surface; dsDNA, one strand shown
# In short: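 Transcription factors were each fused at the N-terminus to a polyhistidine tag plus DsRed and expressed in E. coli BL21-CodonPlus before Ni–NTA purification. Binding to a double-stranded custom Agilent array was carried out with 200 nM protein at 25 °C for 1 h in PBS, 2% BSA, salmon testes DNA and 50 µM zinc acetate. The binding signal is per-feature fluorescence intensity, in arbitrary units, on an Axon 4000B scanner.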
# OsWRKY34, sequence (Q0JBA9 entry or part of it): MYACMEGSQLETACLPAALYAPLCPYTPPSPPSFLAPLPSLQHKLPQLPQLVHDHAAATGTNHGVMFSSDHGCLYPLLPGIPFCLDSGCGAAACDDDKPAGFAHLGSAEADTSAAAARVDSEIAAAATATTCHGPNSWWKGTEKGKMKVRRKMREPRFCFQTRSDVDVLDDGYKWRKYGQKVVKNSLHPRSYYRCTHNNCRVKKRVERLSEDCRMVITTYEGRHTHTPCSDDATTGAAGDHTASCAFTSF
row,Sequence,binding signal
1,ATCTCTCTCATATTCCTTCGATCTGCAGCTTGTACGTTGGCGGAGTCACCTAGTGCAG,14500 fluorescence intensity (a.u.)
2,TCTACACAATTCAAAATCCGGCCCTGTTTATTTTGTACTACGGAGTCACCTAGTGCAG,8420 fluorescence intensity (a.u.)
3,GTATTTTAAGCATATTTTTTCGTTTTTTATATTTGTAAAACGGAGTCACCTAGTGCAG,11000 fluorescence intensity (a.u.)
4,CTAGCTTTGAGGTGGAGGTGGTGGTGGAGGAGGAGGAGGACGGAGTCACCTAGTGCAG,12600 fluorescence intensity (a.u.)
5,TATTGGGTGCTTTTGTCCTCAGGTGTGGTATATAGGTACCCGGAGTCACCTAGTGCAG,8060 fluorescence intensity (a.u.)
6,ATTCGTTCTGGTTTTCTTCGGGGTTTATTGATTCACGCGACGGAGTCACCTAGTGCAG,18200 fluorescence intensity (a.u.)
7,ACAATGGCACGGTCTACAAAATATATTTTTGACCTTATTTCGGAGTCACCTAGTGCAG,8440 fluorescence intensity (a.u.)
8,TCACCTGATCAAGTACGCGTTTTTGGCCCTCAAAAGTATTCGGAGTCACCTAGTGCAG,8120 fluorescence intensity (a.u.)
9,TGACACCGTTGACTTTTTTGTCTAAAGTTTAACCATTCGTCGGAGTCACCTAGTGCAG,32400 fluorescence intensity (a.u.)
10,CCTGACGTGCTTCACCTCACCTGCTCATTTTTTATTTCCCCGGAGTCACCTAGTGCAG,17300 fluorescence intensity (a.u.)
11,CGCCGTTGACTTTTTGTTTAACGTTTGACCATTTGTCTTACGGAGTCACCTAGTGCAG,24400 fluorescence intensity (a.u.)
12,ATTTATTTTGGGATGGGGAGGGAGACAACTACAGTGTTTCCGGAGTCACCTAGTGCAG,18200 fluorescence intensity (a.u.)
13,AAACGCTGTGGTGGGTGGTGGTGCGGATGGGGAGGTGTGGCGGAGTCACCTAGTGCAG,14100 fluorescence intensity (a.u.)
14,TAGTTCATCCTTGACATCAAGTGGGTTGCTAGTCTCATTCCGGAGTCACCTAGTGCAG,9450 fluorescence intensity (a.u.)
15,AGGGTTTTTTTTGTCACTTTCGTTGTCAGTTTCTTTTTTCCGGAGTCACCTAGTGCAG,14100 fluorescence intensity (a.u.)
16,CTTTTTTTTAATGTATTGATGCTTCTTTTCTAGTTTGTACCGGAGTCACCTAGTGCAG,9060 fluorescence intensity (a.u.)
17,CTTCTCAAGTTCCAACCTTTGCGCTTTCTTATTATCAAAGCGGAGTCACCTAGTGCAG,8550 fluorescence intensity (a.u.)
18,CGTCGAGTATCTGTATCTCTAAGCATTTCTTGTTGACTTTCGGAGTCACCTAGTGCAG,10600 fluorescence intensity (a.u.)
19,GCCTTCTCCATCTCTCTGCTTCTTTTGTTTGTTTTTCTTTCGGAGTCACCTAGTGCAG,13000 fluorescence intensity (a.u.)
20,ATTTGTTCCCATCCATCTCGGCCCTGTCGCCATTGTGCCACGGAGTCACCTAGTGCAG,9450 fluorescence intensity (a.u.)
21,GGTGGAGGCGGGCGCGGTGGAGGCGGGGAGGAAGGGGAGCCGGAGTCACCTAGTGCAG,15100 fluorescence intensity (a.u.)

row,Sequence,binding signal
1,GAATTCATACTTTTTCCTATATTTATCTTTGGCCTTAATCCGGAGTCACCTAGTGCAG,8560 fluorescence intensity (a.u.)
2,GATCCGCTCGCCCCGCCGCGCCGCCGACCATCGCCATCGCCGGAGTCACCTAGTGCAG,8410 fluorescence intensity (a.u.)
3,CTACACTGTCTTGCTCGCTCATTGTCTCTCTCTGCATTTGCGGAGTCACCTAGTGCAG,8580 fluorescence intensity (a.u.)
4,CACATGTCATTGTCACACACACGCGCGCCCCATTGGACATCGGAGTCACCTAGTGCAG,9860 fluorescence intensity (a.u.)
5,CTTCAAACTTTTAATTTTTCCGTCACATCGAACTTTTCTACGGAGTCACCTAGTGCAG,9760 fluorescence intensity (a.u.)
6,AGCACCGGTGGCAGCGGCGGACCGTGGAGGGAGGGAGGGGCGGAGTCACCTAGTGCAG,9770 fluorescence intensity (a.u.)
7,ACGAATGGTCAAACATGTGAGGAAAAGTCAACGGCGTCATCGGAGTCACCTAGTGCAG,13400 fluorescence intensity (a.u.)
8,CTCCTGGCAACCCCATGCACTGCTTTTGCTGCCCTTAAGTCGGAGTCACCTAGTGCAG,8620 fluorescence intensity (a.u.)
9,ATAAGACGAACGGTCAAATATGTGCTAAAAAGTCAACGGTCGGAGTCACCTAGTGCAG,16400 fluorescence intensity (a.u.)
10,AGGTGGTGGTGGAGGTGGAGGTGGCGGTGGAGGTGGAGGGCGGAGTCACCTAGTGCAG,38600 fluorescence intensity (a.u.)
11,TGACACCGTTGACTTTTCGACCAATGTTTGACCATTCGTTCGGAGTCACCTAGTGCAG,24400 fluorescence intensity (a.u.)
12,CGAGTGACGAGGTCTTGGGTTGGGGTAGGGGTGGGATGAGCGGAGTCACCTAGTGCAG,19900 fluorescence intensity (a.u.)
13,TCTCTTTTCTCATTTATTCACTTGCCACATCATTTTTCATCGGAGTCACCTAGTGCAG,8900 fluorescence intensity (a.u.)
14,CTCCCGTCAGTTGACCGTGTGTTGACCGTTAATTCTCAAGCGGAGTCACCTAGTGCAG,17500 fluorescence intensity (a.u.)
15,GTTGGTTGGTTGGTTGGTTGGCTTCTTCTCGGTTTGTTCGCGGAGTCACCTAGTGCAG,25000 fluorescence intensity (a.u.)
16,AACCCACCTCTTTCGTTTTCCGCGCGTACGCTTTTCAAACCGGAGTCACCTAGTGCAG,8710 fluorescence intensity (a.u.)
17,TGTTTTCTTCTCATTCTTCTTTTTTCCCTTTCTTTTGCTCCGGAGTCACCTAGTGCAG,8390 fluorescence intensity (a.u.)
18,GCAATTATTAATGTACCGCTCCGTTTTCATTTTTGGGTTGCGGAGTCACCTAGTGCAG,8630 fluorescence intensity (a.u.)
19,ACACACCGCGGGTTGGAGGAGGAGGAGGAGGAGGTAGGGGCGGAGTCACCTAGTGCAG,10500 fluorescence intensity (a.u.)
20,GCGTGTTTTTCTACCCGATCGACCTTCTGATTTTGGCTATCGGAGTCACCTAGTGCAG,11100 fluorescence intensity (a.u.)
21,TTCCTGTGTTTTGCAATCCGCTGTTTTACACTTACATTCCCGGAGTCACCTAGTGCAG,17300 fluorescence intensity (a.u.)

row,Sequence,binding signal
1,TGCTGTCGTATACTAGAAGCTGATGCTTTTCTTGCTTAGTCGGAGTCACCTAGTGCAG,8940 fluorescence intensity (a.u.)
2,GGCGAGGCGAATGTGATGGGCTAAGTTTTGTCGTTGGCAACGGAGTCACCTAGTGCAG,8210 fluorescence intensity (a.u.)
3,GCCATTCTATAGGAGGTGGTGGGGAGGGTTTCGTGCTCCTCGGAGTCACCTAGTGCAG,10800 fluorescence intensity (a.u.)
4,AGCCTTATCTCTTCATCGGTTCATCCGGTGCCTGTTGTCTCGGAGTCACCTAGTGCAG,8990 fluorescence intensity (a.u.)
5,GGATCTCGTTTGTCTGGTTTTCGTAAGTTGAGGGACGGGTCGGAGTCACCTAGTGCAG,8380 fluorescence intensity (a.u.)
6,TTAATACTTACTACTTGTCTGCTTTGAGTTTTTTGTTTAACGGAGTCACCTAGTGCAG,9060 fluorescence intensity (a.u.)
7,ACTTCCAAGTCTTCGACCGCGACACTCCTTACCCGCACGCCGGAGTCACCTAGTGCAG,8570 fluorescence intensity (a.u.)
8,GGGTGGCGTCCTGTTGTCATCTTTTATCCCTCTTGAATTCCGGAGTCACCTAGTGCAG,21500 fluorescence intensity (a.u.)
9,GAAAATCTGTGGGAGGGGAGGGGAGGGGACGAGGGGACAGCGGAGTCACCTAGTGCAG,19000 fluorescence intensity (a.u.)
10,GCATGGAGGCGTTTCATCAAACACCTTGCGCCTGCGGGAGCGGAGTCACCTAGTGCAG,8030 fluorescence intensity (a.u.)
11,ACATAACCCCGTCATCTCGGCGACCCTCTCTCGTGGTCGCCGGAGTCACCTAGTGCAG,8540 fluorescence intensity (a.u.)
12,TGTTGTTGCCGGAATGTGTGTGTGTGCGTGTGTGTGTGTGCGGAGTCACCTAGTGCAG,8720 fluorescence intensity (a.u.)
13,GACACATGAACTTTCAATTTTTCTATCACATCGTTCTAATCGGAGTCACCTAGTGCAG,8150 fluorescence intensity (a.u.)
14,CTCCTCTAACGTACCATAGAGGGACATACGTTTCTGATGTCGGAGTCACCTAGTGCAG,8720 fluorescence intensity (a.u.)
15,ACCATATGCATCTGAATTTGTTCTGAGTATACTCCATTTCCGGAGTCACCTAGTGCAG,10600 fluorescence intensity (a.u.)
16,ATACTGTCATAGGATCTCGAGTACACCTGTTTTACAAGTTCGGAGTCACCTAGTGCAG,8860 fluorescence intensity (a.u.)
17,CGGCGGGTGGGGCGGTGGCGGTGAGGGATGCGGTGGTGGCCGGAGTCACCTAGTGCAG,10700 fluorescence intensity (a.u.)
18,GACTAATAGCTTCAGTTTTGCATGCGATGGCCACTCAAATCGGAGTCACCTAGTGCAG,10100 fluorescence intensity (a.u.)
19,GTCAAACATGTGCTAAAAAGTCAACGGTGTCAAACATTTCCGGAGTCACCTAGTGCAG,17400 fluorescence intensity (a.u.)
20,CCATCGTTTCTCCCCGACGCCCTCGCCATCCTCCTCGCCACGGAGTCACCTAGTGCAG,10500 fluorescence intensity (a.u.)
21,GGTTCTTTGTTTCCGTTTGCTTTACCATTTTTGTTCCTTTCGGAGTCACCTAGTGCAG,10000 fluorescence intensity (a.u.)

row,Sequence,binding signal
1,TGTTATATTTGTATTTGTGCTTTGCTTCTTCTAGGCTTTTCGGAGTCACCTAGTGCAG,8740 fluorescence intensity (a.u.)
2,ATTCCGGTCATTTACGCGCTTTTAGCTTTGCCCTTCATTTCGGAGTCACCTAGTGCAG,17200 fluorescence intensity (a.u.)
3,GCGCCGTCCCTTCGGGCCCACAAGCCGTCCACCCACTTCCCGGAGTCACCTAGTGCAG,11300 fluorescence intensity (a.u.)
4,TTTTCCAAACTTCCAACTTTCTATCACATCAAACCTTTCACGGAGTCACCTAGTGCAG,8100 fluorescence intensity (a.u.)
5,ACGTAGGAAGGTGGAAGCGGTTTCTTGGGGTTTGGATATGCGGAGTCACCTAGTGCAG,11000 fluorescence intensity (a.u.)
6,AACGGCAGCAGATCCACCAAACCCCACACCCTCTCCAAATCGGAGTCACCTAGTGCAG,8600 fluorescence intensity (a.u.)
7,GGGAGGGGTGCGGCGCGGTGGCGCTGGAGCGGAGGAGCGTCGGAGTCACCTAGTGCAG,9990 fluorescence intensity (a.u.)
8,TACTGGGGAATCGGTGGTGGTGGCGGCGGCGGTGGCGGCGCGGAGTCACCTAGTGCAG,9690 fluorescence intensity (a.u.)
9,TAACATTGATTGTTATGTCACTTGTCTGTGGATCAACTCTCGGAGTCACCTAGTGCAG,9060 fluorescence intensity (a.u.)
10,AAGGTTGTCTTGTTTGATTAGCTATTTTCTTTGCCTGGTTCGGAGTCACCTAGTGCAG,11400 fluorescence intensity (a.u.)
11,GCGGTGCAGGGCGGTGGCGGCGGCGGGTGGGGCGGTGGCGCGGAGTCACCTAGTGCAG,20900 fluorescence intensity (a.u.)
12,GGATGGGCATGGAGGAGGTGCAGTGAGTGGAGCTGGAGGACGGAGTCACCTAGTGCAG,8730 fluorescence intensity (a.u.)
13,GCGGCGGCGGGGCGGCGTCGGGGAGGGAGGAGGAGCAGTGCGGAGTCACCTAGTGCAG,10700 fluorescence intensity (a.u.)
14,CAGTCTCCTCTGATGCAGTCTCGTTCTCTGTTTCTTTTTGCGGAGTCACCTAGTGCAG,10600 fluorescence intensity (a.u.)
15,CGGGGTGGGAGCAGGGGTCGCGCGGCGGGGTGCGGCCATGCGGAGTCACCTAGTGCAG,10100 fluorescence intensity (a.u.)
16,TTCATCGTAAACGTTACTTCTCGTTATAAATTGATTTTTTCGGAGTCACCTAGTGCAG,10100 fluorescence intensity (a.u.)
17,GGCGGGCGCGGTGGAGGCGGGGAGGAAGGGGAGCGGAGGTCGGAGTCACCTAGTGCAG,9390 fluorescence intensity (a.u.)
18,CATGGTGACATGTTGTGGGGCTGTGTCTTGTGGGTACAGTCGGAGTCACCTAGTGCAG,8650 fluorescence intensity (a.u.)
19,TATTTTTTGCATTTTGCTCCCTGATTTGAACTGTATTTCTCGGAGTCACCTAGTGCAG,8660 fluorescence intensity (a.u.)
20,TCATGGATTATCTCTTTAATGTATAACGCCGTTGACTTTTCGGAGTCACCTAGTGCAG,14300 fluorescence intensity (a.u.)
21,AGCCTGGAAGCCCATTCAGCGGCGGGGTTGGGGCGGCAGGCGGAGTCACCTAGTGCAG,10200 fluorescence intensity (a.u.)
